Compound activity as filed in PubChem BioAssay.
TROY signal inh: inhibitors of TROY-dependent NF-kB signaling; Q293 LMP1-TROYcd NF-kB luciferase reporter, 4 h; inhibition, % at 10 µM; actives 0.98% (n = 360,000); AID 1347056;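 active = compounds whose plate-normalised and pattern-corrected inhibition of the luciferase reporter signal at the single screening dose is 50% or more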
TWEAK Fn14 block: TWEAK-Fn14 signaling inhibition; TWEAK-stimulated Fn14 reporter cells, luciferase luminescence, 8 h; inhibition, % at 10 µM; actives 2% (n = 360,000); AID 1159606; in the data active = inhibition above about 50%
LGR2 inh: blocks bursicon-induced cAMP signaling via Drosophila LGR2; HEK293 LGR2, CRE-luciferase, bursicon-stimulated, 4 h; inhibition, % at 9.99 µM; actives 0.35% (n = 380,000);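 active = drop in luminescence signal, shown as inhibition above about 50% in the replicate tests, limit read from the data, passing the limit was not always enough; inconclusive = probably only some replicates passing the limit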;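 also: agonist challenge used bursicon conditioned medium at about half maximal strength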
EBV LMP1 NFkB: reduces LMP1-driven NF-kappaB luciferase signal. actives 0.69% (n = 350,000). LMP1-induced NF-kappaB luciferase reporter cells, luminescence. inhibition, % at 12.5 µM; in the data active = inhibition above about 41%; inconclusive = no clear call, values can overlap the other calls;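 also: 0% = neutral control wells and 100% = reference inhibitor control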
EWS-Fli block: blocks EWS/Fli oncoprotein-driven transcription; actives 0.67% (n = 350,000); A673 NR0B1-luciferase reporter, viability-normalised; inhibition, % at 12.6 µM; AID 651661;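 active = mean inhibition of at least 50% after viability correction, with every replicate also passing that limit; inconclusive = mean reaches 50% but only one of two replicates passes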;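 also: firefly luciferase signal divided by Alamar Blue viability fluorescence both relative to DMSO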
DNA binding: DNA binding small molecules | actives 2% (n = 640) | salmon sperm DNA acridine orange fluorescence polarization | AID 720586 | AC35, µM (top dose mostly 68 µM), without a hit: at the top dose activity change, negative = DNA binding | shares compounds with EWS-Fli block;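 active = fitted curve reaches a 35% signal fall AC35 below twice the sample's top valid tested dose, actives reach about 48 µM in these data; inactive = the rest, including activity in the rising direction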;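 also: lower polarization ratio signals compound binding to DNA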
* hit, by the source's call. This is a sample that favours compounds with a hit; in the whole collection about 2.6% have one here.

Results for COc1ccc(C(C)(O)c2nc(-c3cccc(F)c3)cs2)cc1 (stereo not drawn) ?
TROY signal inh: 15.4; TWEAK Fn14 block: 9.2; LGR2 inh: 2.1; EWS-Fli block: 52.6*; DNA binding: 1.7%

What do the screens show for `Cc1occc1-c1n[nH]c(=S)n1C`?
TROY signal inh: 4.7; TWEAK Fn14 block: 2.2; EBV LMP1 NFkB: -11.9; EWS-Fli block: 75.2*; DNA binding: -6.6%

What do the screens show for `C[C@H](CO)N1C[C@H](C)[C@@H](CN(C)C(=O)CCCN(C)C)OCc2cnnn2CCCC1=O`?
LGR2 inh: 1.3; EWS-Fli block: -5.3

Results for O=S(=O)(NC(=NC1CCCCC1)c1ccccc1)c1ccccc1 ?
TROY signal inh: 1.4; TWEAK Fn14 block: 12.5; LGR2 inh: -3.4; EBV LMP1 NFkB: -3.0; EWS-Fli block: 0.8

What do the screens show for `Cc1cccnc1NC(=O)c1ccc(OCC2CCCO2)cc1` (stereo not drawn)?
TROY signal inh: -30.0; TWEAK Fn14 block: -16.7; LGR2 inh: -4.2; EBV LMP1 NFkB: -5.9; EWS-Fli block: -24.8

How did C[C@@H]1CN([C@@H](C)CO)C(=O)Cc2cc(NS(=O)(=O)c3ccccc3)ccc2O[C@H]1CN(C)C(=O)Nc1ccc(C(F)(F)F)cc1 do in these assays?
LGR2 inh: -14.1; EWS-Fli block: 5.1

How did Cc1nc(N)nc(N)c1CCCc1ccc(Cl)c(Cl)c1 do in these assays?
TROY signal inh: -34.7; TWEAK Fn14 block: -54.5; LGR2 inh: 18.7; EBV LMP1 NFkB: -7.7; EWS-Fli block: 74.6*; DNA binding: -18.8%

Results for COc1ccc(/C=C(/C(=O)c2cccs2)N2C=CC=CC2=C(C#N)C#N)cc1 ?
TROY signal inh: 39.7; TWEAK Fn14 block: 33.9; EBV LMP1 NFkB: -0.3; EWS-Fli block: 79.1*; DNA binding: 2.3%

Results for Cc1ccc2oc(/N=C(\N)NC(=O)C(C)(C)C)nc2c1 ?
TROY signal inh: 92.1*; TWEAK Fn14 block: 103.5*; LGR2 inh: 99.5*; EBV LMP1 NFkB: 65.9*; EWS-Fli block: 85.2*; DNA binding: -5.9%

What do the screens show for `COc1cc(OC)cc(-c2cc3nc(C)c(CCC(=O)NCc4ccccc4)c(C)n3n2)c1`?
TROY signal inh: 46.3; TWEAK Fn14 block: 66.2*; LGR2 inh: -12.4; EBV LMP1 NFkB: 29.2; EWS-Fli block: 57.4*; DNA binding: -8.7%

How did C/C=C/c1cnc2c(c1)C(=O)N([C@@H](C)CO)C[C@H](C)[C@@H](CN(C)CC1CCCC1)O2 do in these assays?
LGR2 inh: 11.6; EWS-Fli block: -4.4

Results for Cc1ccsc1/C=N/Nc1cccc(C(=O)O)c1 ?
TROY signal inh: -67.4; TWEAK Fn14 block: 31.7; LGR2 inh: 87.6*; EBV LMP1 NFkB: 66.2*; EWS-Fli block: 66.3*; DNA binding: -7.9%

How did C[C@H](CO)N1C[C@H](C)[C@H](CN(C)C(=O)Nc2ccc(F)cc2)Oc2ccc(NC(=O)CCCN(C)C)cc2C1=O do in these assays?
LGR2 inh: -9.6; EWS-Fli block: -10.0

Results for O=C(COc1ccc(CO)cc1)Nc1ccc(F)cc1 ?
TROY signal inh: -33.8; TWEAK Fn14 block: 1.2; EBV LMP1 NFkB: -15.9

What do the screens show for `CCCN(c1ccc(OCC)cc1)c1ncnc2nc[nH]c12`?
TROY signal inh: 21.2; TWEAK Fn14 block: 12.0; LGR2 inh: -13.0; EBV LMP1 NFkB: 15.8; EWS-Fli block: -15.5

How did Cc1csc(NC(=O)CCc2c(C)nc3cc(-c4ccc(Cl)cc4)nn3c2C)n1 do in these assays?
TROY signal inh: 30.0; TWEAK Fn14 block: 62.3*; LGR2 inh: -74.3; EBV LMP1 NFkB: 27.5; EWS-Fli block: 56.2*; DNA binding: -7.7%

What do the screens show for `CCCc1cn(CC[C@@H]2CC[C@H](NC(=O)C3CC3)[C@H](CO)O2)nn1`?
LGR2 inh: 4.8; EWS-Fli block: -3.7

What do the screens show for `COC(=O)C[C@@H]1CC[C@@H]2[C@@H](COc3ccc(NC(=O)Nc4cccc(C#N)c4)cc3C(=O)N2C)O1`?
LGR2 inh: 0.2; EWS-Fli block: 76.3*; DNA binding: 7.2%

How did COCCCNC(=O)c1c(N)n(/N=C/c2cccnc2)c2nc3ccccc3nc12 do in these assays?
TROY signal inh: -11.0; TWEAK Fn14 block: 25.8; EBV LMP1 NFkB: 12.7

What do the screens show for `C=CCOc1ccc(/C=C2\SC(N)=NC2=O)cc1OC`?
TROY signal inh: -13.8; TWEAK Fn14 block: 2.8; LGR2 inh: 3.6; EBV LMP1 NFkB: 9.2; EWS-Fli block: 6.0

What do the screens show for `CC(C)NC(=O)N(C)C[C@H]1OCCCC[C@@H](C)Oc2ccc(NS(=O)(=O)c3ccccc3)cc2C(=O)N([C@H](C)CO)C[C@@H]1C`?
LGR2 inh: 2.1; EWS-Fli block: -2.4

What do the screens show for `CCNC(=O)C[C@@H]1CC[C@@H](NC(=O)NC2CCCCC2)[C@@H](CO)O1`?
LGR2 inh: 10.8; EWS-Fli block: 5.6

Results for O=c1cc(CN2CCN(Cc3ccccc3)CC2)c2ccc(O)c(O)c2o1 ?
TROY signal inh: -5.8; TWEAK Fn14 block: -19.2; LGR2 inh: -0.8; EBV LMP1 NFkB: 9.3; EWS-Fli block: 51.7*; DNA binding: -5.1%

Results for CCN1C/C(=C/c2ccc(OC)c(O)c2)C(=O)/C(=C/c2ccc(OC)c(O)c2)C1 ?
TROY signal inh: 3.5; TWEAK Fn14 block: 23.4; LGR2 inh: 32.0; EBV LMP1 NFkB: 0.0; EWS-Fli block: 53.3*; DNA binding: 0.6%

Results for C[C@H](NC(=O)C[C@@H]1CC[C@@H](NC(=O)c2cccnc2)[C@@H](CO)O1)c1ccccc1 ?
LGR2 inh: 3.5; EWS-Fli block: -3.3

Results for O=S(=O)(c1cccs1)N1CCCc2nc(-c3ccc(F)cc3)ccc21 ?
LGR2 inh: -25.0; EWS-Fli block: -1.8

Results for O=C(C[C@@H]1CC[C@H]2NC[C@H](O)COC[C@@H]2O1)NCCc1ccncc1 ?
LGR2 inh: -11.5; EWS-Fli block: -3.6
